Compounds without any hit were thinned out: in the full panel of roughly 83,000, 20% have a hit.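 Method: cells in 96-well plates; compound added at one concentration; 48 h incubation; percent growth measured; values under 10 scored active.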 A number with no mark means an inactive call. Active and inactive are the calls of the source.
Experiments:
Test in all cases: NCI-60 one-dose screen, 48 h (100 = growth as untreated, 0 = no growth, -100 = all killed)
Conditions in all cases: 10 µM unless noted
SR leukemia = tested on: SR leukemia
RPMI-8226 leukemia = tested on: RPMI-8226 leukemia
OVCAR-8 ovarian = tested on: OVCAR-8 ovarian
OVCAR-5 ovarian = tested on: OVCAR-5 ovarian
OVCAR-4 ovarian = tested on: OVCAR-4 ovarian
SK-OV-3 ovarian = tested on: SK-OV-3 ovarian
IGROV1 ovarian = tested on: IGROV1 ovarian
OVCAR-3 ovarian = tested on: OVCAR-3 ovarian
HS 578T breast = tested on: HS 578T breast
NCI/ADR-RES ovarian = tested on: NCI/ADR-RES ovarian
T-47D breast = tested on: T-47D breast
BT-549 breast = tested on: BT-549 breast
MDA-MB-435 melanoma = tested on: MDA-MB-435 melanoma
SW-620 colon = tested on: SW-620 colon
MCF7 breast = tested on: MCF7 breast
HCT-116 colon = tested on: HCT-116 colon
HCC-2998 colon = tested on: HCC-2998 colon
KM12 colon = tested on: KM12 colon

Row | SMILES | growth (SR leukemia) | growth (RPMI-8226 leukemia) | growth (OVCAR-8 ovarian) | growth (OVCAR-5 ovarian) | growth (OVCAR-4 ovarian) | growth (SK-OV-3 ovarian) | growth (IGROV1 ovarian) | growth (OVCAR-3 ovarian) | growth (HS 578T breast) | growth (NCI/ADR-RES ovarian) | growth (T-47D breast) | growth (BT-549 breast) | growth (MDA-MB-435 melanoma) | growth (SW-620 colon) | growth (MCF7 breast) | growth (HCT-116 colon) | growth (HCC-2998 colon) | growth (KM12 colon)
1 | CN1C(=O)N(C)C2C1NN=c1s/c(=C\c3ccc(F)cc3)c(=O)n12 (stereo not given) | 26.8% | 66.5% | 29.5% | 48.6% | 28.6% | 33.1% | 11% | 7.29% (active) | 14.8% | 10.3% | 13.3% | 44.2% | -19% (active) | 10.2% | 4.25% (active) | 4.86% (active) | 57.8% | 18.9%
2 | COc1ccc(S(=O)(=O)NC2c3ccccc3CC2O)cc1OC (stereo not given) | 100% | 104% | 107% | 104% | 117% | 115% | 106% | 112% | 98.8% | 105% | 105% | 112% | 105% | 100% | 97.3% | 104% | 99.8% | 101%
3 | C#CCOc1ccc(C2=NN(CCCC)C3N=C(Cl)c4ncn(CCCC)c4N23)cc1OCC#C (stereo not given) | 79.1% | 85.2% | 85.9% | 93.6% | 86.2% | 92.3% | 99.2% | 97.2% | 80.6% | 83% | 69.6% | 90.6% | 86.7% | 88.7% | 81.8% | 83.1% | 107% | 88.3%
4 | O=C(Nc1ccccc1CNc1nc(Nc2ccc(OCCN3CCCC3)cc2)ncc1Cl)NC1CCCCC1 | 5.48% (active) | 60.8% | 57.5% | 114% | 46.6% | 104% | 88.1% | 99.5% | 85.2% | 74% | 100% | 83.7% | -83.9% (active) | 87.7% | 55.2% | 90.9% | 95.5% | 71.5%
5 | CN1CCN(CCCNC(=O)c2c3c(n4ccccc24)C(=O)c2ncccc2C3=O)CC1 | -8.6% (active) | 29.4% | -9.12% (active) | 39.4% | -100% (active) | 28.6% | -24.6% (active) | -10.7% (active) | 61.2% | 40.9% | -4.38% (active) | 54.8% | -81.1% (active) | -5.63% (active) | -43.8% (active) | -16.4% (active) | -32.2% (active) | 11.3%
6 | COC(=O)c1c(C)nc(C)c2c1C(=O)C(Br)=C(NCCN1CCOCC1)C2=O | 107% | 93.7% | 81.9% | 118% | 73.8% | 138% | 96.2% | 13.2% | 110% | 103% | 114% | 101% | 56.1% | 92.1% | 82.3% | 67.4% | 101% | 96.9%
7 | COc1ccc(Cn2cc(C(=O)N=Nc3c(O)[nH]c4ccc(Br)cc34)nn2)cc1 | 77.5% | 100% | 99.2% | 106% | 105% | 108% | 105% | 112% | 114% | 103% | 106% | 111% | 101% | 107% | 86.3% | 77% | 98.5% | 104%
8 | CCOC(=O)c1cc(C(=O)c2cc(OC)cc(OC)c2)n2ccccc12 | 16.3% | 27.6% | 42.2% | 95.2% | 72.4% | 35.8% | 52.7% | -5.04% (active) | 39.4% | 12.4% | 49.3% | 35.7% | -4.66% (active) | 28.2% | 22.3% | 12.2% | 54.7% | 24.2%
9 | C=CC(=O)NCc1cccc(Nc2ncc(Br)c(NCCCNC(=O)C3CCC3)n2)c1 | 2.53% (active) | -14.7% (active) | 5.56% (active) | 10.2% | -2% (active) | -42% (active) | 1.89% (active) | -33.4% (active) | -14.1% (active) | 35.8% | -12% (active) | -50.2% (active) | -51.4% (active) | 0.584% (active) | 1.62% (active) | 4.93% (active) | -48.6% (active) | 4.95% (active)
10 | CC(=O)c1c(/C=C/c2ccc(C)cc2)c2ccccc2[nH]c1=O | 99.5% | 91.5% | 86.8% | 100% | 88.9% | 90.2% | 57.4% | 92.5% | 85.9% | 85.8% | 85.7% | 95.1% | 96.1% | 95.1% | 88.7% | 91.7% | 96.5% | 100%
11 | O=S(=O)(Nc1ccc(Br)cc1)c1ccc(-c2cnc(C3CC3)o2)cc1 | 12.7% | 13.9% | 41.5% | 51% | 67.8% | 35.5% | 36.1% | -7.12% (active) | -8.02% (active) | -2.19% (active) | 18.6% | 47.1% | -9% (active) | 11.1% | 16.1% | 18.7% | 56.2% | 24.6%
12 | O=C(Nc1ccc2c(c1)-c1ccccc1C2)C1CC(=O)N(c2ccc3c(c2)OCO3)C1 (stereo not given) | 77.2% [50 µM] | 81.8% [50 µM] | 28.5% [50 µM] | 83.5% [50 µM] | 2.45% [50 µM] (active) | 76.1% [50 µM] | 80.5% [50 µM] | 31.3% [50 µM] | 31.7% [50 µM] | 58.9% [50 µM] | 52.8% [50 µM] | 80.3% [50 µM] | 70.7% [50 µM] | 75.2% [50 µM] | 65.6% [50 µM] | 36.8% [50 µM] | 81% [50 µM] | 51.2% [50 µM]
13 | CS(=O)(=O)Nc1cc(-c2ccc3ncnc(Nc4cccc(Cl)c4)c3c2)cnc1Cl | 0.413% (active) | -44.8% (active) | 16.4% | 7.66% (active) | 13.7% | -28.4% (active) | -25.7% (active) | -10.7% (active) | -13.6% (active) | 19.2% | -22.9% (active) | -15.5% (active) | 8.58% (active) | 11.5% | 5.3% (active) | -26.9% (active) | 2.63% (active) | 5.4% (active)
14 | O=[N+]([O-])c1ccc(Oc2cccc3c(Oc4ccc([N+](=O)[O-])cc4[N+](=O)[O-])cccc23)c([N+](=O)[O-])c1 | 77.5% | 95.6% | 77.7% | 109% | 87.8% | 83.1% | 79.6% | 95.2% | 88.1% | 79.9% | 81.7% | 82.4% | 106% | 87.8% | 76.6% | 83.1% | 110% | 86.7%
15 | COc1cccc(CNc2nnc(C)c(C)n2)c1O | 102% | 100% | 99.2% | 108% | 103% | 87% | 107% | 110% | 108% | 104% | 94% | 101% | 111% | 109% | 97.3% | 100% | 96.4% | 107%
16 | C=C(C)[C@@H]1CC[C@]2(COCCCNCCCN)CC[C@]3(C)[C@H](CC[C@@H]4[C@@]5(C)CC[C@H](OCCCN)C(C)(C)[C@@H]5CC[C@]43C)[C@@H]12 | -49.2% (active) | -51.7% (active) | -66.3% (active) | -49% (active) | -79.4% (active) | 102% | -81.1% (active) | 47.8% | 87.4% | -80.2% (active) | -65.2% (active) | 99.6% | -91.2% (active) | -80.8% (active) | -77.9% (active) | -82.5% (active) | – | -89.8% (active)
17 | CC(C)(C)n1cc(-c2ccnc(NCCNS(=O)(=O)c3cccc4ccccc34)c2)c(-c2cccc(O)c2)n1 | 30.1% | 27.4% | 65.9% | 84.4% | 80.1% | 81.9% | 87% | 91% | 84.6% | 77% | 31.4% | 60.5% | 78.6% | 35.8% | 49.4% | 46.5% | 66.3% | 57.5%

From PubChem BioAssay (NCI)
